# Screening results (PubChem BioAssay)
# Tgondii IFNg: blocks Toxoplasma gondii growth in the presence of IFN-gamma. Toxoplasma gondii growth in IFN-gamma-treated host cells; hits give low values. activity change, negative = inhibition, % (test concentration not listed). hit rate 3.8% among 69,000. AID 1259416; in the data active = activity change below about -70%, passing the limit was not always enough;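 also: host cells are HeLa cells infected with Toxoplasma gondii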
# Active calls of the source: *; i = inactive; ! = not confirmed by another sample. This is one part of a sample in which hits are shown more often than they occur.
SMILES,Tgondii IFNg
Cc1nnsc1CN(C)C(=O)CCN1CCCCO1,-18
Clc1ccc(CSc2cccs2)cc1,11
CN(Cc1cnc(C(C)(C)C)nc1)Cc1nc2ccc(F)cc2[nH]1,-1
Cc1nc(-c2ccc(Cl)cc2)sc1-c1ccnc(SCc2ccccc2)n1,-62
CCOc1ccc(Nc2nc3ccccc3c(=O)s2)cc1,-3
COc1ccccc1NC(=O)Nc1ccc(-c2nc(-c3ccccc3)co2)cc1,61
COC(=O)Nc1nc2ccc(SC(C)C)cc2[nH]1,-66
CCCC(C)c1nnc(NC(=O)Cc2nc3nc(C)cc(C)n3n2)s1 (stereo not given),6
Cc1ccc(S(=O)(=O)Nc2ccc3c(c2)C(=O)N([C@@H](C)CO)C[C@@H](C)[C@H](CN(C)S(=O)(=O)c2cccs2)OCCCC[C@@H](C)O3)cc1,-103*
CCOc1ccc2nc(NS(=O)(=O)c3ccc(NC(C)=O)cc3)sc2c1,5
CCOc1ccc(NC(=O)N2CCC(c3nc(C(=O)N4CCOCC4)c(C)o3)CC2)cc1,11
O=C(CCN1Cc2ccccc2C1=O)Nc1cnn(Cc2ccc(F)cc2)c1,-15
CCN(CC)c1ncnc2c1cnn2CC(=O)NCc1cc(F)cc(F)c1,32
COc1cccc(-c2nc3c(s2)CN(S(=O)(=O)c2ccc(Cl)cc2)CC3)c1,-58
CSc1ccc(C2c3[nH]c4ccccc4c3CCN2C(=O)CCc2ccccc2)cc1 (stereo not given),-61
CC(C)CN1C2COCC1CN(Cc1nccs1)C2,0
Cc1ccc(C(=O)N2CCOC3CC(COCc4ccccn4)CC32)o1 (stereo not given),-57
COCc1nc(N2C[C@H]3CC=CC[C@H]3C2)c2cnn(C)c2n1,-26
c1csc(-c2cncc(-c3nnc(-c4cccc5ccccc45)o3)c2)c1,-102*
Cc1cc(N2C[C@@H]3[C@H](C2)[C@H]2CC[C@@H]3O2)nc(-c2ccccc2)n1,-6
COc1ccc(NC(=O)Cn2ncc3c(N4CCN(c5ccccn5)CC4)ncnc32)cc1Cl,120
CC(=O)NC1(c2ccccc2F)CCN(CC(=O)N(C)C2CCCCC2)CC1,9
Cc1c(CNC(=O)Nc2ccccc2)sc2ccccc12,-79*
C=CCn1c(=O)c(C(=O)Nc2ccc(F)cc2C)c(O)c2ccccc21,193
COc1cc2ncc(-c3ccccc3)nc2cc1OC,-85*
SMILES,Tgondii IFNg
CN(C)c1cncc(-c2cccc(-n3cccn3)c2)n1,190
Cc1oc2ccccc2c1CNC(=O)Nc1ccc(Br)cc1,-47
O=C(Nc1cccc(Cl)c1)Nc1ncc(CCNc2ncnc3ccsc23)s1,-73*
CC(=O)OC1C(=O)C2(C)C(O)CC3OCC3(OC(C)=O)C2C(OC(=O)c2ccccc2)C2(O)CC(OC(=O)C(O)C(NC(=O)c3ccccc3)c3ccccc3)C(C)=C1C2(C)C (stereo not given),-88*
CN1CC(=O)N(c2ccccc2)CC12CCN(C(=O)c1cccs1)C2 (stereo not given),-2
CN(C)c1ncc(CN2CCN(S(=O)(=O)c3ccccc3)CC2)s1,11
CC(C)OC(=O)c1cn(Cc2c(F)cccc2F)c2sc(-c3ccc(NC(=O)C(C)C)cc3)c(CN(C)Cc3ccccc3)c2c1=O,-80*
Cc1nc(CC(NC(=O)c2cc(C(C)(C)C)[nH]n2)c2ccc(Cl)cc2)cc(=O)[nH]1 (stereo not given),7
O=C(NCc1ccco1)c1cc(N2CCNC(c3ccccc3)C2)ccn1 (stereo not given),-7
COc1ccc(-c2cc(N)nc(N)n2)cc1,16
CN=C1Sc2nc3c(cc2CN1C1CCCCC1)c(C(C)(C)C)nn3-c1ccccc1,-85*
CN1C(=O)c2cc(NC(=O)c3ccc(C(F)(F)F)cc3)ccc2OC[C@H]2O[C@@H](CC(=O)NCc3ccc4c(c3)OCO4)CC[C@H]21,-28
COc1ccc2[nH]c(-c3nc(CCN(C)C(=O)c4ccncc4)no3)cc2c1,102
C[C@@H]1CN([C@H](C)CO)S(=O)(=O)c2ccc(-c3ccncc3)cc2O[C@H]1CN(C)S(C)(=O)=O,-104*
CCC[C@@H](N[C@@H](C)C(=O)N1[C@@H](C(=O)O)C[C@@H]2CCCC[C@@H]21)C(=O)OCC,20
CCN1CCCC1CNC(=O)C1=C(C)C(=O)OC12CCN(C(C)=O)CC2 (stereo not given),-1
Cc1ccc(S(=O)(=O)N2CCC3(CCCN(Cc4c(C)noc4C)C3)C2)cc1 (stereo not given),-15
Clc1ccccc1CSc1nc(NC2CCCCC2)c2ccccc2n1,-51
CCCSc1ccc2nc(NC(=O)OC)[nH]c2c1,-78*!
Nc1nnc(SCc2c(Cl)cccc2Cl)s1,80
Cc1cc(CNC(=O)c2cc3ccccc3s2)c2ccccc2n1,12
Cc1nn(Cc2nc(-c3ccc(NC(=O)c4cc(F)ccc4F)cc3)oc2C)c(C)c1C,-52
Cc1ccc(S(=O)(=O)N(C)C[C@H]2OCCCC[C@H](C)Oc3ccc(NC(=O)c4ccncc4)cc3C(=O)N([C@@H](C)CO)C[C@H]2C)cc1,75
CCN1CCC2(CC1)OC(=O)C(C)=C2C(=O)NCCC1=CCCCC1,64
COc1cc(CN2CC3ON=C(c4ccccc4F)C3C2)cc(OC)c1OC (stereo not given),-4
SMILES,Tgondii IFNg
Cc1ccc(-c2coc(-c3ccc(NC(=O)CC(C)C)cc3)n2)cc1,-20
O=c1[nH]c(=O)n([C@H]2CC(O)[C@@H](CO)O2)cc1C(F)(F)F (stereo not given in full),-50
Cc1cccc(C)c1OC1CN(c2ccnc(C(=O)N3CCOCC3)c2)C1,-2
CN(C)C(=O)NC1CCOC2(CCN(Cc3cccs3)CC2)C1 (stereo not given),-8
CN(C)C(=O)[C@@H]1C[C@@H]2OCC[C@@H]2N(CCOc2ccc(Cl)cc2)C1,236
O=C(NCc1ccccc1)N1CC[C@@H](O)[C@@H]1Cc1cccnc1,163
Cc1ccc(S(=O)(=O)N2CCC[C@@H]2C(=O)NCCc2csc(-c3ccccc3)n2)cc1C,-49
CC(=O)Nc1ccc(C(=O)N(c2ccc(C)c(F)c2)C2(C(=O)NCc3ccccc3)CCN(C(C)=O)CC2)cc1,-55
Cc1ccc(NC(=O)Cn2ncc3c(N4CCCCCC4)ncnc32)cc1F,-101*
CC(C)c1ccc(CNC(=O)CSc2cccc3cccnc23)cc1,11
COc1ccccc1-n1cc(C(=O)N2CCCC3(CNC(=O)O3)C2)cn1 (stereo not given),-2
COc1ccc(Cl)cc1S(=O)(=O)N1CCc2nc(-c3ccccc3)sc2C1,-118*
Cc1cc(C)n(Cc2nc(-c3ccc(NC(=O)c4cccc(N(C)C)c4)cc3)oc2C)n1,-56
CC(C)Cc1ccc(S(=O)(=O)N2CCC3(CC2)NCCN=C3NCc2ccc(F)cc2)cc1,-63
CC(=O)O[C@@H]1C[C@@]2(C)C(CC[C@@H]2C(C)=O)C2CCC3=CC(=O)CC[C@]3(C)C21 (stereo not given in full),13
Cc1cc(C)c2[nH]c(=O)c(-c3nccn3CCc3cn[nH]c3)cc2c1,-1
Cc1ccc(Nc2nc(C(=O)NC(C)c3ccccc3)nc3ccccc23)cc1 (stereo not given),-15
CCCNC(=O)CN1C(=O)CCc2cc(S(=O)(=O)N3CCC(C)CC3)ccc21,14
Cc1ccc(Nc2nc(C(=O)Nc3cccc(C)c3)nc3ccccc23)cc1,-64
Cc1cccc(C(=O)N2CCc3c([nH]c4ccccc34)C2c2cccc(C)c2)c1 (stereo not given),i
Cc1cc(Cc2cccc(F)c2)cc(C2CCN(C(=O)c3n[nH]c4c3CCCCC4)CC2)n1,-111*
COc1cc(Nc2nc(-c3nnc(-c4cccc(C)c4)o3)nc3ccccc23)cc(OC)c1,-130*
Cn1c(-c2ccc(CN3CCCC3c3ccccn3)o2)nc2ccccc21 (stereo not given),16
COc1ccc(Nc2nc(-c3nnc(-c4ccc(F)cc4)o3)nc3ccccc23)cc1Cl,213
CCSc1nc(CC(=O)NCc2ccc3c(c2)CC(C)O3)cs1 (stereo not given),-17
Cc1ccc2nc(SCC(=O)Nc3ccc(F)cc3)c(C)cc2c1,-26
O=C1c2c(O)ccc(O)c2C(=O)c2c(NCCNCCO)ccc(NCCNCCO)c21,-88*
Cc1ccc(-c2oc3ccccc3c(=O)c2OCC(=O)NCc2ccco2)cc1,-6
COc1cc(Br)c(CCC#N)cc1OC,85
